Results as given in PubChem BioAssay.
“And” between values parts separate entries of the source, which are not always exact repeats. Identical values can stand only once.

Key:
[1] = system: Botulinum neurotoxin type F light chain protease (Clostridium botulinum); test: Clostridium botulinum type F light chain protease inhibitors, microsphere substrate cleavage, validation (AID 588459); conditions: multiplex microsphere protease substrate cleavage assay, flow cytometry; at 10 µM; stronger effect = higher value
[2] = target: Botulinum neurotoxin type A (Clostridium botulinum) (UniProt P0DPI0); test: BoNT/A light chain protease inhibitors, biochemical, multiplex microsphere flow cytometry, validation set (AID 588460); conditions: at 10 µM, stronger effect = higher value
[3] = target: Lethal factor (Bacillus anthracis) (UniProt P15917); test: Bacillus anthracis lethal factor inhibition, microsphere flow cytometry protease assay, validation at 10 µM (AID 588461); conditions: multiplex microsphere protease cleavage assay, stronger effect = higher value

Measured: inhibition

O=C(CN1C(=O)C2CCc3[nH]c4ccccc4c3C2C1=O)N1CCCC1 (stereo unspecified)
inactive: [1] 0.5% | [2] 1.1% | [3] 4.3%

COc1ccc(/C=C\C(=O)c2c(O)ccc3c(C)cc(=O)oc23)cc1OC
inactive: [1] 1.5% | [2] 0.2% | [3] -2.9%

COc1ccc(/C=C\c2cc(OC)c(OC)cc2CC[N+](C)(C)C)cc1OC
inactive: [1] 2% | [2] -1.4% | [3] 3.5%

COc1cc(OC)cc(C(=O)N[C@@H](CCSC)c2nc3ccccc3[nH]2)c1
inactive: [1] 0.7% | [2] 0.8% | [3] -0.7%

C=CCC1(O)C(=O)N2C(=C1C(=O)N1CCOCC1)c1ccccc1CC2(C)C (stereo unspecified)
inactive: [1] -1.7% | [2] -0.2% | [3] 5.7%

C[C@]12CC[C@@H]3c4ccc(O)cc4CC[C@H]3[C@@H]1CCC2=O
inactive: [1] 1.3% | [2] -2.2% | [3] -3.8%

CC1(C)CC(=O)C(C2(O)C(=O)Nc3ccccc32)CO1 (stereo unspecified)
inactive: [1] -0.1% | [2] -1.6% | [3] -6%

O=C(NCCCCCc1nc2ccccc2[nH]1)c1ccccc1Cl
inactive: [1] 1.4% | [2] 0.3% | [3] 3.6%

CC(C)CC(=O)OC1C(N2CCOCC2)c2c(ccc(/C=C/C(=O)N3CCOCC3)c2O)OC1(C)C (stereo unspecified)
inactive: [1] 0.5% | [2] -0.5% | [3] -0.5%

CC(C)CN1CCN(Cc2ccc(C#CC(C)(C)O)cc2)CC1CCO (stereo unspecified)
inactive: [1] 3.7% | [2] -1.1% | [3] -2.1%

CC1(C)Cc2nc3sc4c(=O)n(CC(N)=O)cnc4c3cc2CO1
inactive: [1] -0.6% | [2] 1.1% | [3] -3.8%

O=C(/C=C/c1ccc(F)cc1)NC(=S)N1CCCCC1c1cccnc1 (stereo unspecified)
inactive: [1] 1% | [2] -0.6% | [3] -0.1%

Cc1ccc2c(c1)C1(C(=O)N2)N2CCCC2C(C(=O)c2ccc3ccccc3c2)C12C(=O)Nc1ccccc12 (stereo unspecified)
inactive: [1] 0% | [2] -1% | [3] -10%

CC#C[C@]1(O)CC[C@H]2[C@@H]3CCC4=CC(=O)CCC4=C3[C@@H](c3ccc(N(C)C)cc3)C[C@@]21C
inactive: [1] -3.9% | [2] -2% | [3] -7.2%

COc1cc2c(cc1OC)/C(=C/c1ccc(Cl)cc1)C(=O)OC2
inactive: [1] -0.2% | [2] 0.8% | [3] -1.5%

COc1ccc(S(=O)(=O)NC(Cc2cnc[nH]2)C(=O)O)cc1 (stereo unspecified)
inactive: [1] 2.4% | [2] -0.6% | [3] -0.5%

COc1ccc2c(c1OC)C(=O)N1C2SC[C@H]1C(=O)NC1CC(C)(C)NC(C)(C)C1 (stereo partly specified)
inactive: [1] 3.2% | [2] -0.5% | [3] -2.4%

CCOC(=O)C(=Cc1ccccc1OC)C(=O)OCC
inactive: [1] -0.7% | [2] -2.6% | [3] -6.9%

C/C(=N\NC(=O)c1ccccc1[N+](=O)[O-])c1ccc(Br)s1
inactive: [1] 1.5% | [2] 1.6% | [3] 5.5%

COC(=O)C1=NN(C(=O)c2cccc(Br)c2)C(O)(c2ccc(Cl)cc2)C1 (stereo unspecified)
inactive: [1] 3.1% | [2] -0.5% | [3] 1.2%

Cc1nc(N)sc1C(=O)N/N=C/c1ccco1
inactive: [1] -4.3% | [2] 0.1% | [3] 0.8%

COCCCC/C(=N\OCCN)c1ccc(C(F)(F)F)cc1
inactive: [1] -1.3% | [2] -0.2% | [3] -0.1%

Cc1ccsc1C1NC(=O)c2ccccc2N1 (stereo unspecified)
inactive: [1] -6.7% | [2] -1.3% | [3] -5.3%

COc1ccc(CCCC(=O)O)c(C)c1
inactive: [1] -0.2% | [2] 0.1% | [3] 6.1%

O=C(CS(=O)(=O)c1ccccc1)c1ccc2c(c1)OCCO2
inactive: [1] 3.2% | [2] 0.7% | [3] 2.2%

O=C1CCCCCN1Cc1ccccc1
inactive: [1] -3.6% | [2] -1.9% | [3] -2.7%

O=c1c(-c2ccc3c(c2)OCCO3)coc2cc(OC3OC(CO)C(O)C(O)C3O)ccc12 (stereo unspecified)
inactive: [1] 0.2% | [2] 0.1% | [3] 6.4%

Cc1ccc(C(=O)N2CC3(C(C)C)CN(C(=O)c4ccc(C)cc4)CC(C(C)C)(C2)C3=O)cc1
inactive: [1] 5% | [2] -0.5% | [3] -2.5%

CCc1cc(=O)oc2cc(OCc3nn[nH]n3)ccc12
inactive: [1] -0.5% | [2] -1.3% | [3] 1.9%

COc1ccc2cc(C3(C)NC(=O)NC3=O)ccc2c1 (stereo unspecified)
inactive: [1] -0.4% | [2] -0.4% | [3] 0.8%

OC[C@H]1O[C@@H](n2cnc3c(Nc4ccccc4)ncnc32)[C@H](O)[C@@H]1O
inactive: [1] 1.4% | [2] -0.2% | [3] -2.1%

CCCCCC(=O)O[C@]1(C(C)=O)CC[C@H]2[C@@H]3CCC4=CC(=O)CC[C@]4(C)[C@H]3CC[C@@]21C
inactive: [1] 1.9% | [2] 1.3% | [3] -1.6%

CCOc1cc2c3c(c1)C(C)=CC(C)(C)N3C(=O)C2=O
inactive: [1] 1.1% | [2] -2.5% | [3] -4%

CNc1nc(Nc2ccccc2)nc(OCC(F)(F)F)n1
inactive: [1] 0.2% | [2] 0.2% | [3] -2.5%

NC(N)=N/N=C/c1c(Cl)cccc1Cl
inactive: [1] -0.2% | [2] 0.6% | [3] 0.5%

OCCN(Cc1nc(-c2ccc3c(c2)OCO3)no1)Cc1cccs1
inactive: [1] 2.4% | [2] 0.4% | [3] 2%

NS(=O)(=O)c1cc2c(cc1C(F)(F)F)NC(Cc1ccccc1)NS2(=O)=O (stereo unspecified)
inactive: [1] 2.4% | [2] 1.4% | [3] 3.5%

CCN1/C(=C/C=C/C=C/c2sc3ccccc3[n+]2CC)Sc2ccccc21
inactive: [1] -1% | [2] 16.8% | [3] -36.6%

O=C(O)c1ccc(-c2ccc(O)c(F)c2)cc1
inactive: [1] -6.5% | [2] -1.7% | [3] 0.4%

COc1ccc(CNC(=O)c2c(O)c3cccc4c3n(c2=O)CCC4)cc1
inactive: [1] 4.9% | [2] -0.1% | [3] -5.7%

CC(=O)Nc1c(I)c(NC(C)=O)c(I)c(C(=O)O)c1I
inactive: [1] -0.5% | [2] -1.9% | [3] 0.5%

CCCCC(=O)O[C@H]1CC[C@H]2[C@@H]3CCc4cc(O)ccc4[C@H]3CC[C@]12C
inactive: [1] 0.5% | [2] 0.1% | [3] -1.7%

Cn1cc(/C=C/C(=O)c2ccccc2)c2ccccc21
inactive: [1] -4.2% | [2] -0.5% | [3] -5.4%

CCOc1cccc(N2C(=O)CC(N(CCc3ccc(OC)c(OC)c3)C(=O)CC)C2=O)c1 (stereo unspecified)
inactive: [1] 4.3% | [2] 0.7% | [3] 0.4%

COc1cc(C(=O)Nc2cccc(-c3nnc(-c4ccco4)o3)c2)ccc1OC(C)=O
inactive: [1] 3.1% | [2] 2.1% | [3] 0.6%

COc1ccc(CCN=CC2=C(O)CC(C)(C)CC2=O)cc1
inactive: [1] 1.2% | [2] -0.7% | [3] -4.5%

NNC(=O)c1cc(O)c(O)c(O)c1
inactive: [1] -3.2% | [2] -1% | [3] -2.8%

OCC(O)CN1CCN(c2ccccc2)CC1 (stereo unspecified)
inactive: [1] 1.1% | [2] 0.8% | [3] -2.7%

CCCCNc1ccc(C(=O)OCCN(C)C)cc1
inactive: [1] 0.2% | [2] 0.4% | [3] 2.7%

COc1ccc(C2C3CCCCC3(O)CCN2C(=O)c2cccs2)cc1 (stereo unspecified)
inactive: [1] 2.8% | [2] 2.1% | [3] 5.5%

CCCC(=O)O[C@]1(C(=O)CO)CC[C@H]2[C@@H]3CCC4=CC(=O)CC[C@]4(C)[C@H]3[C@@H](O)C[C@@]21C
inactive: [1] 5.1% | [2] 0.1% | [3] -0.6%

Cc1cccc(Oc2coc3cc(OC(=O)c4cncc(Br)c4)ccc3c2=O)c1
inactive: [1] 2.1% | [2] 0.8% | [3] 2%

CCc1cc(=O)oc2cc3occ(-c4ccc(OC)c(F)c4)c3cc12
inactive: [1] 2.2% | [2] -0.9% | [3] -2.7%

O=C(/C=C/c1ccc2c(c1)OCO2)c1ccccn1
inactive: [1] -2.7% | [2] -0.2% | [3] -2.8%

CC(C)NC(=O)c1ccc(C(C)C)cc1
inactive: [1] -2.3% | [2] -1.2% | [3] -2.8%

c1cc2c(cc1C1CCCCC1)c1c3n2CCN=C3CCC1
inactive: [1] 0.7% | [2] -0.3% | [3] -11.8%

O=c1c2[nH]c3ccccc3c2ncn1CCC1=CCCCC1
inactive: [1] 4.3% | [2] 0.9% | [3] -3.1%

COC(=O)c1cc(Br)c(=O)n(CCc2ccc(O)cc2)c1
inactive: [1] 2.6% | [2] 1.3% | [3] -5.3%

c1ccc(CN(CC2=NCCN2)c2ccccc2)cc1
inactive: [1] 5.3% and 2.2% | [2] 1.1% and 0.4% | [3] -3.2% and 1.4%

O=C(CCc1c[nH]c2ccccc12)NCc1ccco1
inactive: [1] 2.9% | [2] 0.2% | [3] 5.8%

COC(=O)c1cc(-c2c(C)oc3cc(OC)ccc3c2=O)c(C)o1
inactive: [1] -0.4% | [2] -2% | [3] -6.6%

NCc1ccccc1COc1ccccc1
inactive: [1] 2.3% | [2] 0.1% | [3] -1.7%
